A selection follows.
RMI FANCM FP – RMI-FANCM interaction inhibition. actives 0.58% (n = 70,000). Fluorescence polarization, RMI core complex with F-MM2 peptide; stronger effect = lower value. FP signal (polarization) at 33 µM; in the data active = FP signal below about 40
Calls only; . = inactive.

SMILES	RMI FANCM FP
Cc1nc(-n2nc(-c3ccco3)cc2NC(=O)Cc2ccc(F)cc2)[nH]c(=O)c1C	.
CCOC(=O)/C(C#N)=C/Nc1ccc(Oc2cncc(Cl)c2)nc1	.
CCC(=O)NCCOc1ccc2nnc(-c3ccccc3)n2n1	.
COc1ccc(CCC(=O)Nc2cc(-c3ccco3)nn2-c2nc(C)c(C)c(=O)[nH]2)cc1	.
CN(C)C(=S)NC(=NCCN=C(NC(=S)N(C)C)c1ccc([N+](=O)[O-])cc1)c1ccc([N+](=O)[O-])cc1	.
